From PubChem BioAssay (EPA / NIEHS)
Records with an inconclusive call do not appear. Active and inactive are the calls of the source. How the source made its calls: active means hit-call score of the fitted dose curve at least 0.9, where 1 is the maximum; inconclusive means response in the unintended direction; inactive means score below 0.9.

Columns and labels:
[1] = molecular target: Cellular tumor antigen p53 (Homo sapiens) (UniProt P04637); experiment: TOX21_p53_BLA_p2_ratio: Tox21 HCT-116 p53 Agonism Beta-lactamase Assay, Ratio, Phase 2 (AID 2283592)
Summary of the method: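 Cleaved-to-uncleaved substrate ratio (460 vs 530 nm) measured in HCT116 cells with an inducible beta-lactamase reporter linked to p53 activity. Compounds incubated 16 h at 37C before 2 h room-temperature CCF4-AM loading.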

[2] = TOX21_p53_BLA_p4_viability: Viability Assessment in the Tox21 HCT-116 p53 Agonism Beta-lactamase Assay, Phase 4 (AID 2283597);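 further: hits lower the luminescence signal meaning cytotoxicity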
Summary of the method: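 Viability is taken as cellular ATP: after 16 h compound exposure of HCT116 cells and a 2 h room-temperature CCF4-AM substrate step, CellTiter-Glo reagent is added and luminescence is measured 30 min later.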

[3] = molecular target: Cellular tumor antigen p53 (Homo sapiens) (UniProt P04637); experiment: TOX21_p53_BLA_p5_ratio: Tox21 HCT-116 p53 Agonism Beta-lactamase Assay, Ratio, Phase 5 (AID 2283599)
Summary of the method: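 HCT-116 cells carrying a p53-inducible beta-lactamase reporter were seeded at 4000 cells/well and dosed after 5 h with compound in DMSO (217-fold dilution). After 16 h at 37C, CCF4-AM substrate was added for 2 h, and the 460/530 nm emission ratio was scored as gain-of-signal versus DMSO.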

[4] = molecular target: Cellular tumor antigen p53 (Homo sapiens) (UniProt P04637); experiment: TOX21_p53_BLA_p3_ratio: Tox21 HCT-116 p53 Agonism Beta-lactamase Assay, Ratio, Phase 3 (AID 2283596)
Summary of the method: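 Cells were seeded at 4000/well, rested 5 h at 37C, then dosed with DMSO compound solutions (217-fold dilution) for 16 h. CCF4-AM substrate was loaded for 2 h at room temperature, and the 460/530 nm emission ratio was fitted for gain of signal versus DMSO.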

[5] = molecular target: Cellular tumor antigen p53 (Homo sapiens) (UniProt P04637); experiment: TOX21_p53_BLA_p4_ratio: Tox21 HCT-116 p53 Agonism Beta-lactamase Assay, Ratio, Phase 4 (AID 2283601)
Summary of the method: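 HCT116 cells carrying an inducible beta-lactamase reporter were plated at 4000 cells/well, rested 5 h, then exposed to compounds in DMSO (217-fold dilution) for 16 h at 37C. CCF4-AM substrate was loaded 2 h at room temperature; 460/530 nm emission ratio scored gain-of-signal versus DMSO.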

[6] = TOX21_p53_BLA_p5_viability: Viability Assessment in the Tox21 HCT-116 p53 Agonism Beta-lactamase Assay, Phase 5 (AID 2283600)
Summary of the method: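 Viability is taken from cellular ATP content, measured by luciferase luminescence in the same wells after the beta-lactamase ratio read. Cells are seeded at 4000 per well and exposed to DMSO-dissolved compounds, diluted 217-fold, for 16 h.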

Measured: outcome

Chain of Cellular tumor antigen p53 (Homo sapiens) (P04637 whole entry, looked up): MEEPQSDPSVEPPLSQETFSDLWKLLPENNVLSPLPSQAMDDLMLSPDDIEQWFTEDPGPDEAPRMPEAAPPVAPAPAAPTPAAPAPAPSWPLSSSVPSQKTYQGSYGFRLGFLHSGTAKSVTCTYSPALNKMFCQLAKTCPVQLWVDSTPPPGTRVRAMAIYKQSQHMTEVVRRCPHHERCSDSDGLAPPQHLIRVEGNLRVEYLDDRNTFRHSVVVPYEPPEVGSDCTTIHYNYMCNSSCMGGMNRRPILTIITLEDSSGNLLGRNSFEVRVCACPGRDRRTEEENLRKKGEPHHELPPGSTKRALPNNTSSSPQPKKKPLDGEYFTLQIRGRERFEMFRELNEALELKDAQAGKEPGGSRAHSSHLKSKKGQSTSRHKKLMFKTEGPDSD

c1cc2c(c(N3CCNCC3)c1)OCCO2
inactive: [1] | [2] | [3]

CON(C)C(=O)Nc1ccc(Cl)cc1
inactive: [1] | [4] | [3] | [5]

CCCN1CCC[C@H](c2cccc(O)c2)C1
inactive: [1] | [4] | [3] | [5]

CC[C@@H](CO)NC(=O)[C@@H]1C=C2c3cccc4c3c(cn4C)C[C@H]2N(C)C1
inactive: [1] | [4] | [3] | [5]

CNNC
inactive: [1] | [2] | [3] | [6]
